Results as given in ChEMBL document CHEMBL4513216, “Probing the Open Global Health Chemical Diversity Library for Multistage-Active Starting Points for Next-Generation Antimalarials” (ACS Infect Dis, 2020).
Hit rate of the full screen: of about 69,000 compounds, about 8,600 (12%) showed an effect of 50% or more. The sample as a whole holds a higher share of strong results than the screen did.

tested on: Plasmodium berghei; experiment: Screen against P. berghei liver stage (PbLuc), transformed with Luciferase, at 10uM; type: functional, HepG2; conditions: tested at 10 uM

First: CC(C)Cc1nc(CN(C)CCOc2ccccc2F)no1
Second: Cc1ccccc1OCCN(C)Cc1noc(CC(C)C)n1
The INHIBITION of the first is higher: 34.7% for the first, 33.7% for the second.

Compared with CC(C)Cc1nc(CN(C)CCOc2ccc(F)cc2)no1, COCCC(=O)NCCc1nc(N(C)C)ncc1-c1ccncc1 is lower in INHIBITION: 59.4% for the first, 2.5% for the second.

First: Cc1cccc(C(=O)N2CCc3c(CN(C)C)nn(C)c3C2)n1
Second: Cc1cccc(C)c1OCCC(=O)N1CCC(c2nncn2C)CC1
The INHIBITION of the first is lower: 38.3% for the first, 55.9% for the second.

Going from Cc1nc(C)c(C(=O)NCCNc2ncccn2)s1 to CC(C)(C)NC(=O)CNc1ncccn1, the INHIBITION falls from 38.8% to -1.85%.

Going from CN1CCN(CC2CC2)C(=O)C12CCN(C(=O)c1ccnnc1)CC2 to Cc1nc(N2CCN(C)CC2)ncc1C(=O)N1CCCCC1, the INHIBITION rises from 5.63% to 36.6%.

Compared with CC(=O)Nc1ccc2c(c1)CN(C(=O)c1ccco1)CC2, CCC(=O)Nc1ccc2c(c1)CN(C(=O)c1ccco1)CC2 is lower in INHIBITION: 55.7% for the first, -46.6% for the second.

Going from COCC(=O)Nc1ccc2c(c1)CN(C(=O)c1ccco1)CC2 to CC1CCc2nc(NC(=O)CN(C)C(=O)c3ccco3)sc2C1 (centres undefined), the INHIBITION rises from -45.3% to 31.4%.

First: CC(=O)c1cc(Br)cc(F)c1OCC(=O)NC1CC1
Second: CC(SCC(=O)N(C)CC(=O)NC1CC1)c1ccc(F)c(F)c1 (centres undefined)
The INHIBITION of the first is higher: -3.72% for the first, -18.9% for the second.

Going from CN(C)C(=O)CN1CCCC(CCCc2ccccn2)(C(N)=O)C1 (centres undefined) to O=C(c1ccccn1)N1C[C@H]2CC[C@@H](C1)N(C(=O)CCc1ccsc1)C2, the INHIBITION rises from -50.2% to -16.5%.

First: Cc1ccc(OCCC(=O)N2CCC(c3nncn3C)CC2)c(C)c1
Second: Cc1ccccc1OCCC(=O)N1CCC(c2nncn2C)CC1
The INHIBITION of the first is lower: -17% for the first, -4.94% for the second.

First: CCn1cnnc1C1CCN(C(=O)c2cc3c(s2)CCC3)CC1
Second: CCn1cnnc1C1CCN(C(=O)c2cc3c(s2)CCCC3)CC1
The INHIBITION of the first is higher: 61.3% for the first, 13.3% for the second.

First: CCn1cnnc1C1CCN(C(=O)COc2ccc(Cl)cc2)CC1
Second: CCn1cnnc1C1CCN(C(=O)COc2ccccc2)CC1
The INHIBITION of the first is lower: -37.7% for the first, 53% for the second.

Going from CCn1cnnc1C1CCN(C(=O)COc2ccccc2OC)CC1 to CCn1cnnc1C1CCN(C(=O)COCCc2ccccc2)CC1, the INHIBITION rises from -41.6% to 32%.

Compared with COc1cccc(OCC(=O)N2CCC3(CC2)[C@H](O)C[C@@H]3OC)c1, CO[C@H]1C[C@@H](O)C12CCN(C(=O)CCCOc1ccccc1)CC2 is higher in INHIBITION: -14.1% for the first, 72.3% for the second.

First: Cn1cnnc1C1CCN(C(=O)c2cc3c(s2)CCC3)CC1
Second: Cn1cnnc1C1CCN(C(=O)CCCOc2ccccc2)CC1
The INHIBITION of the first is lower: 9.14% for the first, 28.8% for the second.

First: NCCO[C@H]1C[C@@H](O)C12CCN(C(=O)CCOc1ccccc1)CC2
Second: CCn1cnnc1C1CCN(C(=O)CCCOc2ccccc2)CC1
The INHIBITION of the first is lower: 5.67% for the first, 60.9% for the second.

Going from CC1(c2ccc(Br)cc2)CC(=O)N(CCC#N)C1=O (centres undefined) to CC(CN1CCCC1=O)NC(=O)c1cc(=O)[nH]c2ccc(Cl)cc12 (centres undefined), the INHIBITION rises from -12.2% to 35.4%.

First: O=C(O)c1ccccc1-c1ccc(CN2CCCC(O)C2)cc1 (centres undefined)
Second: Oc1nc(C2CCN(Cc3ccccn3)CC2)cc2ccccc12
The INHIBITION of the first is higher: 48.6% for the first, -13.2% for the second.

Going from CCOc1ccnc(N2CCN(C(=O)c3cn[nH]c3C)CC2)n1 to Cc1nc(N2CCN(C)CC2)ncc1C(=O)N1CCN(C)CC1, the INHIBITION rises from -11.4% to 23%.

Going from CCc1n[nH]c(=O)c(C(=O)N2CCSC(C)(C)C2)c1CC to CCCc1ccc(CN2CCC3(CCC(=O)N(C(C)C(=O)O)C3)CC2)o1 (centres undefined), the INHIBITION falls from 18.7% to 1.74%.

Compared with Cc1noc(C)c1CCC(=O)N1CCOCC1CC(=O)N1CCCC1 (centres undefined), Cc1nc(N2CCN(C)CC2)ncc1C(=O)N1CCCCCC1 is higher in INHIBITION: -14.1% for the first, 51.7% for the second.

Going from COCC(=O)N1CCO[C@H]2[C@H](OCc3cccnc3)CC[C@@H]21 to CCC(O)CN1CCN(C(=O)c2cccn2Cc2cccnc2)CC1 (centres undefined), the INHIBITION rises from -15.7% to 7.12%.

Compared with Cc1nc(N2CCC3(CCCNC3=O)C2)nc2c1CCCC2 (centres undefined), CNc1nc(N2CCC3(CCCNC3=O)C2)nc2c1CCC2 (centres undefined) is lower in INHIBITION: 47.5% for the first, -7.17% for the second.

Going from O=C1NCCCC12CCN(c1nc3c(c(C(F)(F)F)n1)CCCC3)C2 (centres undefined) to CN(CC(=O)Nc1nc2c(s1)CCCCCC2)C(=O)c1ccco1, the INHIBITION falls from 80.7% to 74.4%.

Compared with CN(C)CCCNC(=O)C1CC(=O)N(c2n[nH]c3cccc(F)c23)C1 (centres undefined), CC(SCC(=O)N(C)CC(=O)NC1CC1)c1ccccc1F (centres undefined) is higher in INHIBITION: 14.6% for the first, 85.7% for the second.

First: CC1CCN(c2ccc(C(=O)N3CCCC3c3ccc[nH]3)cn2)CC1 (centres undefined)
Second: COc1cccc(C(=O)NC(c2ccccn2)C2CCC(CN)CC2)c1 (centres undefined)
The INHIBITION of the first is lower: 27% for the first, 41.2% for the second.

Going from CCCN1C(=O)[C@@H]2CC[C@H]1CN(S(=O)(=O)c1cccc(Cl)c1)C2 to CCOCC(=O)N1C[C@@H]2CC[C@H]1CN(C(=O)c1ccncc1)C2, the INHIBITION falls from -26.8% to -30.7%.

First: CN(CC(=O)Nc1nc2c(s1)CCC2)C(=O)c1cccs1
Second: CC(SCC(=O)N(C)CC(=O)NC1CC1)c1cc(F)ccc1F (centres undefined)
The INHIBITION of the first is lower: -8.51% for the first, 49.3% for the second.

Compared with Cc1cccc(CN2C[C@@H]3COC[C@]3(CNC(=O)c3ccccc3)C2)n1, CCNC(=O)NC(=O)CSC(C)c1ccccc1F (centres undefined) is lower in INHIBITION: 38.3% for the first, -32.3% for the second.

Going from Cc1ccc(CN2CCN(C3CCSCC3)CC2CCO)o1 (centres undefined) to Cc1ccc(CN2CCN(C3CCC3)CC2CCO)o1 (centres undefined), the INHIBITION falls from 48% to 46.6%.

Going from CC(=O)N1CCC(N2CCN(Cc3ccc(C)o3)C(CCO)C2)CC1 (centres undefined) to Cc1ccc(CN2CCN(C3CCCC3)CC2CCO)o1 (centres undefined), the INHIBITION rises from 33.7% to 50.9%.

Going from COc1cc(N2CCN(Cc3ccc(C)o3)C(CCO)C2)nc(N)n1 (centres undefined) to Cc1ccc(CN2CCN(C3CSCCSC3)CC2CCO)o1 (centres undefined), the INHIBITION rises from 35.2% to 50.9%.

Compared with O=C(CN1CCN(C(=O)c2sccc2C2CC2)CC1)NC1CC1, Nc1nc(C2CCN(C(=O)c3cscn3)CC2)cs1 is higher in INHIBITION: 31.8% for the first, 34.7% for the second.

Going from Cc1cc(NC(C)c2csc(C)n2)n2nc(C)c(C)c2n1 (centres undefined) to CNC(=O)NC(=O)CSC(C)c1ccccc1F (centres undefined), the INHIBITION rises from 25.4% to 55%.

CC(SCC(=O)NC(N)=O)c1ccccc1F (centres undefined) showed an INHIBITION of 24.7%.
